# Reference: PubChem BioAssay (NCI)
# The panel holds about 83,000 compounds, 20% with a hit somewhere; the sample as a whole holds those more often.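 Plates (96-well) were seeded with cells, treated with compound at one concentration, and incubated for 48 hours before percent growth was determined.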 A number with no mark means an inactive call. Activity calls are given as the source filed them. The calls were made as follows: active = growth percent below 10; inactive = the rest.
# Test system: DU-145 prostate
# Assay: NCI-60 one-dose screen, 48 h (100 = growth as untreated, 0 = no growth, -100 = all killed)
# Settings: 10 µM unless noted
row,Compound,growth
1,c1ccc2c(c1)oc1cc3sccc3nc12,114%
2,CC1=C(C(=O)OCC2CCN(C(=O)OC(C)(C)C)CC2)[C@H](c2cccc(C#N)c2)C2=C(CC(C)(C)CC2=O)N1,52.5%
3,O=C(c1nc2ccccc2[nH]1)C1C(c2ccc([N+](=O)[O-])cc2)C2CC3CCCCC3N2[C@@]12C(=O)Nc1cc(Cl)ccc12 (stereo partly specified),51.3%
4,Nc1ccn(C2O[C@H](CO)[C@@H](O)[C@H]2O)c(=O)n1 (stereo partly specified),94.4%
5,Nc1ccc(-n2c(=O)oc3ccc(Cl)cc3c2=O)c(Cl)c1,9.79% (active)
6,CC1=C(C(=O)OCC2CCN(C(=O)OC(C)(C)C)CC2)[C@@H](c2cccc(C#N)c2)C2=C(CC(C)(C)CC2=O)N1,38.5%
7,N#Cc1c(N)nc2c(c1N)C(c1ccc(F)cc1)c1ccc(N)cc1O2 (stereo unspecified),110%
8,COc1ccc(Cn2c(Br)c3c(c2-c2cc(OC)c(OC)c(OC)c2)CCc2sc(NC(=O)c4ccc(OC)cc4)nc2-3)cc1,102%
9,O=c1cc(NC2CCN(CCCc3ccccc3)CC2)c2cc(Cl)ccc2o1,15.5%
10,Brc1ccc(Oc2ccc(Nc3ncnc4onc(-c5ccccc5)c34)cc2)cc1,102%
11,NNC(=O)CNC(=O)Nc1n[nH]c(=S)s1,107%
12,COc1ccc(Cn2c(Br)c3c(c2-c2cc(OC)c(OC)c(OC)c2)CCc2sc(NC(C)=O)nc2-3)cc1,66.7%
13,COc1ccc(/C=C2\NC(=O)NC2=O)cc1O,116%
14,Cc1cc2c(c(C)c1Cl)C(=O)/C(=C/c1ccco1)O2,103%
15,O=C(Nc1ccc(N2CCNCC2)cc1)c1[nH]ncc1Nc1cc(Oc2ccccc2)ncn1,15.9%
16,CS(=O)(=O)Nc1ccc(C(=O)NC(C(=O)NO)c2ccc(-c3cccc(F)c3)cc2)cc1 (stereo unspecified),83.5%
17,CC[C@]1(O)C[C@@H]2CN(CCc3c([nH]c4ccccc34)[C@@](C(=O)OC)(c3cc4c(cc3OC)N(C)[C@H]3[C@@](O)(C(=O)OC)[C@H](OC(C)=O)[C@]5(CC)C=CCN6CC[C@]43[C@@H]65)C2)C1,-7.13% (active)
18,O=C(CN1C(=O)/C(=C\c2ccc(Cl)cc2)SC1=S)Nc1ncc(Cc2ccc(Cl)cc2)s1,106%
19,CCCCC(O)(c1ccc(Cl)cc1)C(CN1CCOCC1)c1ccc(Cl)cc1 (stereo unspecified),58.2%

row,Compound,growth
1,O=C(Nc1ccc(C23CC4CC(CC(c5ccccc5)(C4)C2)C3)cc1)c1cccs1,84.7%
2,O=C(COc1cc(O)c2c(=O)cc(-c3ccccc3)oc2c1)Nc1ccccc1,81.5%
3,COc1cc(C(=O)Nc2ccc(-c3nc4ccccc4[nH]3)cc2)cc(OC)c1OC,87.9%
4,COC(=O)[C@@H]1CCCN1C(=O)[C@H]1CCCN1C(=O)[C@@H](Cc1c[nH]c2ccccc12)NC(=S)Nc1cc(C(F)(F)F)cc(C(F)(F)F)c1,57.7%
5,O=C(CCc1nnc2sc(-c3ccc(Cl)cc3Cl)nn12)c1nc2ncccc2[nH]1,-7.95% (active)
6,O=Cc1cc2ccccc2nc1Nc1nccs1,80.3%
7,O=C(CCc1nnc2sc(Cc3ccccc3Cl)nn12)c1nc2ncccc2[nH]1,101%
8,NS(=O)(=O)c1ccc(CCN=C=S)cc1,6.92% (active)
9,CCOc1cc(Cl)c(C(C)NC(=O)c2cccc(OC)c2)cc1OCC (stereo unspecified),-21.7% (active)
10,CN1CCN(Cc2ccc(C(=O)Nc3cncc(C#Cc4cnc5cccnn45)c3)cc2C(F)(F)F)CC1,36.1%
11,COc1ccc2c(c1)C=C1CSCC3=Cc4cc(OC)ccc4OC13O2,17.7%
12,CN1CCN(Cc2ccc(NC(=O)c3cncc(C#Cc4nc(N)nc5[nH]ncc45)c3)cc2C(F)(F)F)CC1,74.7%
13,COc1cc(C(=O)O/N=C(\N)Cc2cccc3ccccc23)cc(OC)c1OC,47.5%
14,Nc1nc(-c2cnccn2)nn1-c1nc2ccccc2s1,106%
15,COC(=O)C1=C(C)NC(C)=C(C(=O)OC)C(N2C(=O)CCC2=O)C1 (stereo unspecified),90.1%
16,COc1ccc(Br)c(/C=C2\SC(=Nc3ccc(O)cc3)NC2=O)c1,98.1%
17,COc1ccc(Cn2c(Br)c3c(c2Br)-c2nc(NC(=O)c4ccc(OC)cc4)sc2CC3)cc1,78%
18,Nc1ncnc(N)c1NC(=O)c1ccc(OCc2ccccc2)cc1,111%
19,CCOc1ccc(-c2nonc2NC(=O)c2cccc(C)c2)cc1OCC,80.5%

# Test system: K-562 leukemia
# Assay: as above
# Settings: 10 µM unless noted
row,Compound,growth
1,c1ccc2c(c1)oc1cc3sccc3nc12,98.1%
2,CC1=C(C(=O)OCC2CCN(C(=O)OC(C)(C)C)CC2)[C@H](c2cccc(C#N)c2)C2=C(CC(C)(C)CC2=O)N1,24.3%
3,O=C(c1nc2ccccc2[nH]1)C1C(c2ccc([N+](=O)[O-])cc2)C2CC3CCCCC3N2[C@@]12C(=O)Nc1cc(Cl)ccc12 (stereo partly specified),12.2%
4,Nc1ccn(C2O[C@H](CO)[C@@H](O)[C@H]2O)c(=O)n1 (stereo partly specified),74.3%
5,Nc1ccc(-n2c(=O)oc3ccc(Cl)cc3c2=O)c(Cl)c1,7.44% (active)
6,CC1=C(C(=O)OCC2CCN(C(=O)OC(C)(C)C)CC2)[C@@H](c2cccc(C#N)c2)C2=C(CC(C)(C)CC2=O)N1,25.5%
7,N#Cc1c(N)nc2c(c1N)C(c1ccc(F)cc1)c1ccc(N)cc1O2 (stereo unspecified),104%
8,COc1ccc(Cn2c(Br)c3c(c2-c2cc(OC)c(OC)c(OC)c2)CCc2sc(NC(=O)c4ccc(OC)cc4)nc2-3)cc1,84.6%
9,O=c1cc(NC2CCN(CCCc3ccccc3)CC2)c2cc(Cl)ccc2o1,5.97% (active)
10,Brc1ccc(Oc2ccc(Nc3ncnc4onc(-c5ccccc5)c34)cc2)cc1,92.4%
11,NNC(=O)CNC(=O)Nc1n[nH]c(=S)s1,90.3%
12,COc1ccc(Cn2c(Br)c3c(c2-c2cc(OC)c(OC)c(OC)c2)CCc2sc(NC(C)=O)nc2-3)cc1,15.4%
13,COc1ccc(/C=C2\NC(=O)NC2=O)cc1O,106%
14,Cc1cc2c(c(C)c1Cl)C(=O)/C(=C/c1ccco1)O2,98.5%
15,O=C(Nc1ccc(N2CCNCC2)cc1)c1[nH]ncc1Nc1cc(Oc2ccccc2)ncn1,8.34% (active)
16,CS(=O)(=O)Nc1ccc(C(=O)NC(C(=O)NO)c2ccc(-c3cccc(F)c3)cc2)cc1 (stereo unspecified),90%
17,CC[C@]1(O)C[C@@H]2CN(CCc3c([nH]c4ccccc34)[C@@](C(=O)OC)(c3cc4c(cc3OC)N(C)[C@H]3[C@@](O)(C(=O)OC)[C@H](OC(C)=O)[C@]5(CC)C=CCN6CC[C@]43[C@@H]65)C2)C1,15.3%
18,O=C(CN1C(=O)/C(=C\c2ccc(Cl)cc2)SC1=S)Nc1ncc(Cc2ccc(Cl)cc2)s1,105%
19,CCCCC(O)(c1ccc(Cl)cc1)C(CN1CCOCC1)c1ccc(Cl)cc1 (stereo unspecified),17.9%

row,Compound,growth
1,O=C(Nc1ccc(C23CC4CC(CC(c5ccccc5)(C4)C2)C3)cc1)c1cccs1,26.5%
2,O=C(COc1cc(O)c2c(=O)cc(-c3ccccc3)oc2c1)Nc1ccccc1,95.3%
3,COc1cc(C(=O)Nc2ccc(-c3nc4ccccc4[nH]3)cc2)cc(OC)c1OC,15.2%
4,COC(=O)[C@@H]1CCCN1C(=O)[C@H]1CCCN1C(=O)[C@@H](Cc1c[nH]c2ccccc12)NC(=S)Nc1cc(C(F)(F)F)cc(C(F)(F)F)c1,27.6%
5,O=C(CCc1nnc2sc(-c3ccc(Cl)cc3Cl)nn12)c1nc2ncccc2[nH]1,6.32% (active)
6,O=Cc1cc2ccccc2nc1Nc1nccs1,109%
7,O=C(CCc1nnc2sc(Cc3ccccc3Cl)nn12)c1nc2ncccc2[nH]1,102%
8,NS(=O)(=O)c1ccc(CCN=C=S)cc1,5.24% (active)
9,CCOc1cc(Cl)c(C(C)NC(=O)c2cccc(OC)c2)cc1OCC (stereo unspecified),-25.7% (active)
10,CN1CCN(Cc2ccc(C(=O)Nc3cncc(C#Cc4cnc5cccnn45)c3)cc2C(F)(F)F)CC1,6.75% (active)
11,COc1ccc2c(c1)C=C1CSCC3=Cc4cc(OC)ccc4OC13O2,11%
12,CN1CCN(Cc2ccc(NC(=O)c3cncc(C#Cc4nc(N)nc5[nH]ncc45)c3)cc2C(F)(F)F)CC1,4.75% (active)
13,COc1cc(C(=O)O/N=C(\N)Cc2cccc3ccccc23)cc(OC)c1OC,-43.2% (active)
14,Nc1nc(-c2cnccn2)nn1-c1nc2ccccc2s1,93.9%
15,COC(=O)C1=C(C)NC(C)=C(C(=O)OC)C(N2C(=O)CCC2=O)C1 (stereo unspecified),35.8%
16,COc1ccc(Br)c(/C=C2\SC(=Nc3ccc(O)cc3)NC2=O)c1,84.4%
17,COc1ccc(Cn2c(Br)c3c(c2Br)-c2nc(NC(=O)c4ccc(OC)cc4)sc2CC3)cc1,79.2%
18,Nc1ncnc(N)c1NC(=O)c1ccc(OCc2ccccc2)cc1,105%
19,CCOc1ccc(-c2nonc2NC(=O)c2cccc(C)c2)cc1OCC,11%
